The list is not random: actives were taken first. Their share in the collection is about 4.3%.
GRIN3A LBD mod = NR3A (human) ligand-binding domain modulation; Tm shift relative to glycine control, % at 25 µM; AID 1259313; NR3A LBD differential scanning fluorimetry, Tm shift; 0% = protein alone, 100% = glycine-bound protein; 340,000 tested, 2.5% active;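 active = melting temperature shift of at least 10% of the positive control shift, at one fixed dose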
ADAM17 inh = inhibitors of human ADAM17; P78536; recombinant ADAM17, EDANS/DABCYL FRET peptide cleavage; AID 720648; inhibition, % at 6.95 µM; 370,000 tested, 0.83% active;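 active = inhibition above the mean of compounds lying between control limits plus 3 SD, set per campaign, cut at about 8.5% in these data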;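 note: 0% = DMSO-only wells as the low control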
ADAM10 inh = inhibitors of human ADAM10; O14672; recombinant ADAM10, EDANS/DABCYL FRET peptide cleavage, 3 h; inhibition, % at 7 µM; 370,000 tested, 0.62% active;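 active = inhibition above a per-campaign cutoff equal to the mean of compounds falling between control-based bounds plus 3 SD, cut at about 20% in these data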;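 note: 0% = DMSO wells while the 100% control is not disclosed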
FAS TE block = FAS thioesterase (human) inhibition; inhibition, % at 15 µM; P49327; recombinant FAS-TE, OMFH fluorogenic substrate, fluorescence endpoint; 360,000 tested, 0.67% active;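 active = compounds whose normalised, plate-corrected inhibition of enzyme fluorescence in the single-dose primary screen is 50% or more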;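 note: 0% = DMSO with enzyme and 100% = substrate without enzyme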
HGIII-sPLA2 inh = Inhibits HGIII-sPLA2 liposome hydrolysis, primary screen; Q9NZ20; QFRET BODIPY PC-A2 liposome hydrolysis, fluorescence; inhibition, % at 12.2 µM; 370,000 tested, 0.56% active;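 active = inhibition above mean plus 3 SD of compounds lying within the high and low control bounds, cut at about 19% in these data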;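 note: 0% = median of test compound wells and 100% = no enzyme DMSO wells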
ADAM10 counter = ADAM10 inhibition, counter-screen for ADAM17 exosite hits | shares compounds with ADAM17 inh | recombinant ADAM10, EDANS/DABCYL FRET peptide cleavage, 3 h | inhibition, % at 6.95 µM | 2,900 tested, 47% active;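 active = mean inhibition over the triplicate runs exceeds the activity threshold set in the earlier primary screen, cut at about 20% in these data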;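 note: 0% = DMSO wells and 100% = marimastat wells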
ADAM17 confirm = human ADAM17 inhibition, confirmation. shares compounds with ADAM17 inh. recombinant ADAM17, EDANS/DABCYL QFRET peptide cleavage. inhibition, % at 6.95 µM. 2,900 tested, 65% active. AID 743257;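 active = mean inhibition across replicates above the hit cutoff set in the primary screen, cut at about 8.5% in these data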;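 note: 0% = DMSO wells and 100% = marimastat wells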
sPLA2 confirm = human GIII-sPLA2 inhibition, confirmation. inhibition, % at 12.2 µM. recombinant hGIII-sPLA2, BODIPY PC-A2 QFRET fluorescence. 2,000 tested, 34% active. AID 743280. shares compounds with HGIII-sPLA2 inh;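 active = mean inhibition across triplicates above the hit cutoff set in the earlier primary screen, cut at about 19% in these data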;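 note: 0% = enzyme with DMSO and 100% = DMSO wells lacking enzyme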
BODIPY interf = optically interferes with 535nm fluorescence in sPLA2 counter-screen; shares compounds with HGIII-sPLA2 inh; BODIPY FL product fluorescence interference, QFRET; inhibition, % at 12.2 µM; 2,000 tested, 8.5% active; AID 743282;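 active = average inhibition above the solvent-only control mean plus 3 SD, cut at about 6% in these data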;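 note: 0% = DMSO with substrate plus product and 100% = DMSO with substrate alone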
BODIPY interf DR = interferes with 535nm fluorescence in dose response counter-screen; shares compounds with HGIII-sPLA2 inh; 240 tested, under 10 active; IC50, µM; BODIPY FL product fluorescence interference, cell-free;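 active = IC50 at or below 10 µM; inactive = IC50 above 10 µM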
Numbers without * were called inactive; i = inactive; x = no result shown.

SMILES	GRIN3A LBD mod	ADAM17 inh	ADAM10 inh	FAS TE block	HGIII-sPLA2 inh	ADAM10 counter	ADAM17 confirm	sPLA2 confirm	BODIPY interf	others
CN(C)c1ccc(/C=N/NC(N)=S)cc1[N+](=O)[O-]	-2.1	10.2*	2.2	2.8	21.5*	28.3*	15.4*	20.4*	-2.1
O=C(Nc1ccccc1Oc1ccccc1)c1cc([N+](=O)[O-])ccc1Cl	6.9	8.9*	-2.8	49.3	23.1*	-0.2	3.2	13.6	-5.0
Oc1c(C(Nc2ccccn2)c2cccnc2)cc(Cl)c2cccnc12 (configuration not stated)	-4.5	10.8*	13.7	-0.8	22.2*	26.4*	15.6*	22.0*	-12.2
Cc1ccc(S(=O)(=O)N2CCN(C(=O)C3=COCCO3)CC2)cc1C	-0.8	-8.6	5.7	-1.5	4.8	x	x	x	x
O=C(COC(=O)/C=C/c1ccc(Cl)cc1)Nc1ccc2c(c1)OCCO2	0.1	-2.1	-0.8	0.5	22.4*	x	x	13.0	-3.9
Cc1ccc(-n2nc3ccc(NC(=O)c4ccco4)cc3n2)cc1	9.5	-86.6	-224.6	16.3	-7.3	x	x	x	x
CCN(CC)C(=O)CC[C@H]1CC[C@]2(CCCN(Cc3nccs3)C2)O1	x	-4.6	-12.7	x	12.9	x	x	x	x
Cc1ccc(NC(=S)NC(=O)c2c(-c3ccccc3Cl)noc2C)cc1	-2.8	10.0*	11.2	29.1	3.9	26.3*	14.1*	x	x
NC(=O)c1ccc(NC(=O)COC(=O)c2cc([N+](=O)[O-])ccc2N2CCOCC2)cc1	3.2	0.3	-3.9	36.4	2.1	x	x	x	x
NS(=O)(=O)c1ccc(CNc2ncnc3sccc23)cc1	-4.0	-3.5	-9.5	-6.3	4.6	x	x	x	x
CCOCCCn1c(SC(C(=O)Nc2cc(C)ccc2C)c2ccccc2)nnc1-c1ccc(Cl)cc1 (configuration not stated)	4.4	9.9*	-8.0	-4.1	19.6*	1.8	6.4	-8.0	-5.2
COc1ccc(N2CCN(C(=O)CCC(=O)N3CCOc4ccc(C)cc43)CC2)cc1	-10.6	0.5	-8.7	-0.3	2.9	x	x	x	x
CCOC(=O)c1c(-c2ccccc2)csc1NC(=O)CSc1nncs1	-2.9	9.0*	14.3	14.8	-31.2	17.4	12.7*	x	x
Cc1ccc(C)c(COC(=O)c2cc([N+](=O)[O-])ccc2N2CCOCC2)c1	-4.4	4.5	7.5	41.4	-0.7	x	x	x	x
O=C(NCC1COc2ccccc2O1)c1ccc(NC(=O)c2c(Cl)cccc2Cl)cc1 (configuration not stated)	x	5.8	11.6	x	-9.5	x	x	x	x
O=C(O)c1cc(O)c2c(c1)[C@H]([C@H]1c3cc(C(=O)O)cc(O)c3C(=O)c3c(O[C@@H]4O[C@H](CO)[C@@H](O)[C@H](O)[C@H]4O)cccc31)c1cccc(OC3O[C@H](CO)[C@@H](O)[C@H](O)[C@H]3O)c1C2=O (some centres not stated)	25.6*	15.8*	-255.1	3.0	27.2*	-367.3	9.7*	2.8	0.7
CCOC(=O)c1c(CN2CCN(C)CC2)oc2ccc(O)cc12	0.2	-3.5	-5.4	-6.5	9.0	x	x	x	x
COc1cccc(C(Nc2ccccc2)c2ccc3ccc(C)nc3c2O)c1 (configuration not stated)	x	16.9*	11.0	x	21.5*	12.9	14.7*	5.2	8.3*
CCOC(=O)N1CCN(S(=O)(=O)c2ccc(C(=O)NNc3nc4c(C)cc(C)cc4s3)cc2)CC1	0.1	9.7*	15.9	3.0	59.7*	28.8*	22.8*	45.3*	-2.5	BODIPY interf DR=>122
COC(=O)[C@]12C[C@H](CC(=O)NCc3ccc(C)o3)C(=O)N(Cc3ccco3)C1=C[C@H](COCc1ccccc1)O[C@@H]2C	x	2.6	8.2	x	-6.2	x	x	x	x
CCOC(=O)C1=C(c2ccccc2)NC(=S)NC1c1cc([N+](=O)[O-])ccc1OC (configuration not stated)	-5.1	9.2*	11.9	38.2	23.2*	10.1	6.0	17.8	3.1
CCOC(=O)C1=CCN(S(=O)(=O)c2ccc(C)cc2)C1c1ccc(CC)cc1 (configuration not stated)	x	8.8*	-10.1	12.6	-2.0	20.1*	15.8*	x	x
CCC(C(=O)Nc1cccc(C(F)(F)F)c1)c1ccccc1 (configuration not stated)	-2.2	8.7*	14.2	30.0	-9.1	19.9*	9.4*	x	x
O=C(NCCC1CCCCN1S(=O)(=O)c1ccccc1)C(=O)Nc1ccc(F)cc1 (configuration not stated)	2.5	9.7*	-11.2	21.3	7.6	11.3	7.9	x	x
CC(C)(C)c1csc(NNC(=O)c2ccc(Br)cc2)n1	-3.6	8.7*	19.5	-12.9	46.5*	-5.3	4.0	49.4*	5.3	BODIPY interf DR=>122
SMILES	GRIN3A LBD mod	ADAM17 inh	ADAM10 inh	FAS TE block	HGIII-sPLA2 inh	ADAM10 counter	ADAM17 confirm	sPLA2 confirm	BODIPY interf	others
CCOC1=C2[C@H](c3ccccc3)N(S(=O)(=O)c3ccc(C)cc3)C[C@H]2n2c(=O)n(-c3ccccc3)c(=O)n2C1	x	1.3	2.1	41.2	-3.2	x	x	x	x
COc1ccc(OC)c(NC(=O)COC(=O)c2c3c(nc4ccccc24)CCCC3)c1	-3.6	10.9*	9.1	22.9	-10.3	15.9	14.3*	x	x
CC(=O)Nc1ccc2ccccc2c1	-0.1	x	x	-6.6	x	x	x	x	x
CC(C)N=c1scc(-c2cccs2)n1/N=C/c1ccc(O)c(O)c1O	6.0	9.3*	7.5	11.3	37.9*	14.1	11.7*	53.5*	2.2	BODIPY interf DR=>122
COc1cc(OC)cc(-c2cc(N)n(S(=O)(=O)Cc3ccccc3)n2)c1	-11.2	3.2	-2.9	7.5	0.8	x	x	x	x
COc1cc(/C=N/NC(=O)c2ccncc2)ccc1OCC(=O)Nc1cccc([N+](=O)[O-])c1	-1.3	-0.1	0.0	-0.9	1.8	x	x	x	x
CCn1c2c(n(C(C)=O)c1=O)C=C(C(=O)N1CCCC1)C(C)C(c1ccccc1)=C2 (configuration not stated)	x	-7.3	-22.4	x	-7.3	x	x	x	x
